A short description of assay [1]: qHTS of pediatric cancer cell lines to identify multiple opportunities for drug repurposing: Primary screen for DAOY cells (AID 1347090). Also: nearly all actives have a fitted effect of over 55% in size. Also: potency is read from the fitted curve at half-maximal effect. Put shortly:
(§1)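 Cell viability, CellTiter-Glo luminescence; 500-1,000 cells/well, 8- or 11-point titration, 48 h compound exposure at 37 degrees C, 5% CO2. Controls: DMSO neutral, bortezomib 2.3 µM final as positive.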

Assay [2] can be described thus: qHTS of pediatric cancer cell lines to identify multiple opportunities for drug repurposing: Primary screen for SJ-GBM2 cells (AID 1347091). A digest of the protocol:
as §1

Assay [3] can be described thus: qHTS of pediatric cancer cell lines to identify multiple opportunities for drug repurposing: Primary screen for A673 cells (AID 1347092). Also: nearly all actives have a fitted effect of over 45% in size. A digest of the protocol: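 48 h compound exposure, A673, 500-1,000 cells/well, 37 degrees C/5% CO2. MIPE: 11-point, 0.78 nM-46 µM; NPC: 8-point, 0.59 nM-46 µM (final). Readout CellTiter-Glo luminescence after 15 min RT.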
Assay [4] in a line: qHTS of pediatric cancer cell lines to identify multiple opportunities for drug repurposing: Primary screen for SK-N-MC cells (AID 1347093). Also: potency is read from the fitted curve at half-maximal effect. A digest of the protocol: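 Metabolically active cells were quantified by ATP-dependent luminescence (CellTiter-Glo, 15 min at room temperature) following 48 h treatment. Cells had been plated at 500-1,000 per well and settled for 5 h beforehand.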

A short description of assay [5]: qHTS of pediatric cancer cell lines to identify multiple opportunities for drug repurposing: Primary screen for BT-37 cells (AID 1347094). Also: potency is read from the fitted curve at half-maximal effect. Put shortly: (§2)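 Readout: CellTiter-Glo luminescence, 48 h treatment. Controls DMSO (neutral) and bortezomib 2.3 µM final (positive). Potency and efficacy taken from primary-screen concentration-response curves.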
(In general: Quantitative high-throughput screening tests each substance at several concentrations.)

Assay [6] in a line: qHTS of pediatric cancer cell lines to identify multiple opportunities for drug repurposing: Primary screen for NB-EBc1 cells (AID 1347095). Also: potency is read from the fitted curve at half-maximal effect. A digest of the protocol:
as §2

A short description of assay [7]: qHTS of pediatric cancer cell lines to identify multiple opportunities for drug repurposing: Primary screen for Saos-2 cells (AID 1347097). Also: nearly all actives have a fitted effect of over 40% in size. Also: potency is read from the fitted curve at half-maximal effect. Put shortly:
as §2

The nature of assay [8]: qHTS of pediatric cancer cell lines to identify multiple opportunities for drug repurposing: Primary screen for SK-N-SH cells (AID 1347098). Also: nearly all actives have a fitted effect of over 65% in size. Also: potency is read from the fitted curve at half-maximal effect. A digest of the protocol:
(§3)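 Cells (500-1,000/well) rested 5 h, then received compounds for 48 h; metabolically active cells were measured by CellTiter-Glo luminescence. Final concentrations spanned up to 46 µM (MIPE, 11-point) or 0.59 nM-46 µM (NPC, 8-point) in primary screens, 11-point in follow-ups.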

Assay [9] in a line: qHTS of pediatric cancer cell lines to identify multiple opportunities for drug repurposing: Primary screen for NB1643 cells (AID 1347099). Also: nearly all actives have a fitted effect of over 50% in size. Also: potency is read from the fitted curve at half-maximal effect. A digest of the protocol: as §2
Assay [10] in a line: qHTS of pediatric cancer cell lines to identify multiple opportunities for drug repurposing: Primary screen for U-2 OS cells (AID 1347096). Also: nearly all actives have a fitted effect of over 50% in size. Also: potency is read from the fitted curve at half-maximal effect. Put shortly: as §3

Here are results for 23 compounds from PubChem BioAssay (NCATS).

Records with an inconclusive call do not appear. Active and inactive are the calls of the source. Calls follow the shape of the dose curve; as a rule, active = well fitted curve in the direction sought with a large enough effect; inconclusive = small, poorly fitted or top-dose-only effect, or another doubt; inactive = no such curve, though single readings can be large; an effect the other way counts as inactive or inconclusive.

In the case of `CC(=O)OCC(=O)NCCCOc1cccc(CN2CCCCC2)c1`, the Potency entry in assay [1], in [2], in [3], in [4], in [5] and in [6] was “inactive” throughout. Besides, the Potency result in assay [7], in [8] and in assay [9] was “inactive” throughout.
Take `Cc1onc(-c2c(Cl)cccc2Cl)c1C(=O)N[C@@H]1C(=O)N2[C@@H]1SC(C)(C)[C@@H]2C(=O)O`: the Potency entry in assay [1], in assay [2], in assay [3], in assay [4], in assay [5] and in [10] was “inactive” each time. For the same compound, the Potency entry in assay [7], in [8] and in assay [9] was “inactive” each time.
On to `CCCCN1CCCC1C(=O)Nc1c(C)cc(C)cc1C` (centres undefined), for which the Potency entry in assay [1], in [2], in assay [3], in assay [4], in [5] and in assay [6] was “inactive” in each case. Further, the Potency result in [10], in assay [8] and in assay [9] was “inactive” throughout.
With `C[C@@H]1C[C@H]2[C@@H]3C[C@H](F)C4=CC(=O)C(Cl)=C[C@]4(C)[C@@]3(F)[C@@H](O)C[C@]2(C)[C@@]1(O)C(=O)CO`, the Potency result in assay [1], in [2], in assay [3], in assay [4], in [5] and in assay [6] was “inactive” each time. Besides, the Potency entry in assay [7], in [8] and in [9] was “inactive” throughout.
Consider `Cc1nc2n(c(=O)c1CCN1CCC(c3noc4cc(F)ccc34)CC1)CCC[C@H]2O`, for which the Potency result in assay [1], in [2], in [3], in [4], in assay [5] and in assay [10] was “inactive” in each case. Further, the Potency entry in assay [7], in assay [8] and in [9] was “inactive” in each case.
On to `CO/N=C1\CN(c2nc3c(cc2F)c(=O)c(C(=O)O)cn3C2CC2)CC1CN` (centres undefined), for which the Potency result in assay [1], in assay [2], in assay [3], in assay [4], in assay [5] and in [10] was “inactive” in each case. In addition, the Potency result in [7], in [8] and in assay [9] was “inactive” each time.
As for `N[C@@H](CCC(=O)N[C@@H](CS)C(=O)NCC(=O)O)C(=O)O`, the Potency result in assay [1], in [2], in assay [3], in assay [4], in assay [5] and in assay [6] was “inactive” throughout. Also, the Potency entry in [7], in assay [8] and in assay [9] was “inactive” throughout.
In the case of `CC(=O)[C@H]1CC[C@H]2[C@@H]3C[C@H](C)C4=CC(=O)CC[C@]4(C)[C@H]3[C@@H](O)C[C@]12C`, the Potency result in assay [1], in assay [2], in assay [3], in assay [4], in assay [5] and in assay [6] was “inactive” in each case. The Potency result in [7], in [8] and in assay [9] was “inactive” throughout.
For `CCOc1ccc(NC(=O)CC(C)O)cc1` (centres undefined), the Potency entry in assay [1], in [2], in assay [3], in [4], in assay [5] and in assay [6] was “inactive” in each case. Besides, the Potency result in assay [10], in [8] and in assay [9] was “inactive” in each case.
As for `CCCC(=O)Nc1ccc(OCC(O)CNC(C)C)c(C(C)=O)c1` (centres undefined), the Potency entry in [1], in assay [2], in assay [3], in assay [4], in assay [5] and in [6] was “inactive” in each case. In addition, the Potency entry in assay [10], in [8] and in [9] was “inactive” throughout.
With `C[C@]12CC[C@@H]3c4ccc(O)cc4CC[C@H]3[C@@H]1C[C@@H](O)[C@@H]2O`, the Potency entry in assay [1], in assay [2], in assay [3], in [4], in [5] and in assay [10] was “inactive” in each case. Further, the Potency entry in assay [7], in [8] and in assay [9] was “inactive” each time.
In the case of `N[C@H](Cc1c[nH]c2ccccc12)C(=O)O`, the Potency result in assay [1], in assay [2], in [3], in assay [4], in assay [5] and in assay [10] was “inactive” each time. For the same compound, the Potency result in assay [8] and in assay [9] was “inactive” throughout.
Regarding `O=C1OC(c2ccc(O)cc2)(c2ccc(O)cc2)c2ccccc21`, the Potency entry in assay [1], in assay [2], in [4], in assay [5], in [6] and in assay [10] was “inactive” in each case. Besides, the Potency entry in assay [7] and in assay [8] was “inactive” in each case.
`CCOC(=O)OC(C)OC1=C(C(=O)Nc2ccccn2)N(C)S(=O)(=O)c2ccccc21` (centres undefined): the Potency entry in [1], in assay [2], in assay [4], in assay [5], in assay [6] and in [10] was “inactive” each time. The Potency entry in [7], in assay [8] and in assay [9] was “inactive” in each case.
`CC(O)C(=O)O` (centres undefined): the Potency entry in assay [1], in assay [2], in assay [4], in [5], in [6] and in [10] was “inactive” each time. In addition, the Potency result in [7], in assay [8] and in assay [9] was “inactive” each time.
For the compound `Oc1cc(O)c2c(c1)O[C@H](c1ccc(O)c(O)c1)[C@H](O)C2`, the Potency entry in [1], in assay [2], in [3], in assay [4], in [5] and in assay [10] was “inactive” in each case. Besides, the Potency entry in assay [7] and in assay [9] was “inactive” throughout.
Turning to `CN(C)C(=S)SC(=S)N(C)C`, the Potency in assay [1] is 841 nM (active); in assay [4], 1 nM (active); in assay [5] it was 24600 nM (active); in [6] it was 10600 nM (active); in assay [10], 1680 nM (active); in [7], 1060 nM (active). The Potency is 1940 nM (active) in assay [8] and 2990 nM (active) in assay [9]. For the same compound, the Potency result in assay [2] was “inactive”.
Consider `Cc1c(C(N)=O)cc([N+](=O)[O-])cc1[N+](=O)[O-]`, for which the Potency result in [1], in [2], in assay [4], in assay [5], in assay [6] and in assay [10] was “inactive” each time. In addition, the Potency entry in assay [7], in assay [8] and in assay [9] was “inactive” each time.
For `Cc1cc(=O)n(-c2ccccc2)n1C`, the Potency entry in assay [1], in [2], in [4], in assay [5], in assay [6] and in assay [10] was “inactive” in each case. The Potency entry in [7], in [8] and in [9] was “inactive” in each case.
In the case of `C[C@]12CCC(=O)C=C1[C@@H]1C[C@@H]1[C@H]1[C@@H]3[C@@H]4C[C@@H]4[C@@]4(CCC(=O)O4)[C@@]3(C)CC[C@@H]12`, the Potency result in assay [1], in [2], in [3], in assay [5], in [6] and in assay [7] was “inactive” in each case. Moreover, the Potency result in [8] and in assay [9] was “inactive” each time.
Turning to `CN(C)CC/C=C1/c2ccccc2COc2ccc(CC(=O)O)cc21`, the Potency entry in assay [1], in assay [2], in assay [3], in assay [4], in assay [5] and in assay [10] was “inactive” each time. For the same compound, the Potency result in assay [7], in [8] and in [9] was “inactive” in each case.
For `CCCOC(C(=O)OC1CCN(C)CC1)(c1ccccc1)c1ccccc1`, the Potency result in [1], in assay [2], in [3], in assay [4], in assay [10] and in assay [9] was “inactive” each time.
Regarding `OC[C@H]1O[C@H](O[C@]2(CCl)O[C@H](CCl)[C@@H](O)[C@@H]2O)[C@H](O)[C@@H](O)[C@H]1Cl`, the Potency result in [1], in [2], in [3], in assay [4], in assay [5] and in assay [7] was “inactive” throughout. For the same compound, the Potency entry in assay [8] and in [9] was “inactive” each time.
